Sfp PPTase inh: Sfp phosphopantetheinyl transferase inhibition; Biochemical Sfp PPTase activity, qHTS; Q9F4F7; 310,000 compounds, 3.5% hits; AID 1490; Potency, µM, for the others: largest response in the series, negative = inhibition, usual class: inhibitors;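 also: the enzyme is Sfp with the accession as filed and its product quenches rhodamine fluorescence; 0% = enzyme reaction without inhibitor and -100% = no enzyme wells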
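With Hepes-Na pH 7.6 buffer containing 10 mM MgCl2, Sfp (15 nM) modified BHQ-2-YbbR (12.5 uM) using rhodamine-CoA (5 uM). Two reads 30 minutes apart at 525/598 nm yielded each well's rate.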
HP1b binding inh: blocks HP1-beta chromodomain binding to methylated histone tails; AID 540317; AlphaScreen HP1-beta / biotin-H3K9me3 peptide binding; 390,000 compounds, 0.56% hits; P83916; Potency, µM (series often up to 114 µM), inactives show top-dose activity change, negative = inhibition, usual class: inhibitors; also: nearly all actives have a fitted effect of over 70% in size
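Compound inhibition of the preformed complex between 50 nM HP1-beta and 50 nM biotinylated H3K9me3 peptide was read by AlphaScreen. Buffer was PBS pH 7.4 with 0.01% Tween-20. Incubations ran 30 min at room temperature, with 10 ug/mL donor/acceptor beads.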
BAZ2B block: BAZ2B (human) inhibition. AlphaScreen BAZ2B-H3K14Ac peptide displacement. Potency, µM (titrated, usually from 114 µM), inactives show at the top dose activity change, negative = inhibition, usual class: inhibitors. AID 504333. 360,000 compounds, 4.4% hits. Q9UIF8; also: % is scaled to controls: 0 for no effect and ±100 for the full control effect; nearly all actives have a fitted effect of over 60% in size
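BAZ2B (50 nM) with biotin-H3(5-23)K14Ac peptide (50 nM) in PBS pH 7.4, 0.01% Tween-20, preformed 30 min, then compound 30 min at room temperature; top concentration 110uM. AlphaScreen streptavidin donor/nickel chelate acceptor beads (10 ug/mL final), 20 min dark, signal read.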
G9a block: blocks human histone lysine methyltransferase G9a | 350,000 compounds, 8.8% hits | Q96KQ7 | AID 504332 | Potency, µM (titrated, usually from 102 µM), inactives show at the highest dose activity, negative = inhibition, usual class: inhibitors | G9a H3K9 monomethylation, AlphaScreen, 2 h; also: % is scaled to controls: 0 for no effect and ±100 for the full control effect; nearly all actives have a fitted effect of over 75% in size
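Step 1: enzyme (final 20 nM) with compound, 15 min RT. Step 2: substrate peptide 500 nM and SAM 20 uM, 2 h RT. Step 3: anti-H3K9me1 antibody and AlphaScreen beads, 10 min, then plate read.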
JMJD2A Tudor: inhibitors of human JMJD2A Tudor domain; AlphaScreen JMJD2A-Tudor / H3K4me3 peptide binding; Potency, µM (titrated, usually from 114 µM), without a hit: at the top dose activity change, negative = inhibition, actives largely listed as inhibitors; 390,000 compounds, 4.4% hits; AID 504339; also: % is scaled to controls: 0 for no effect and ±100 for the full control effect; nearly all actives have a fitted effect of over 50% in size
Starred values were filed as active, the others as inactive; ? = inconclusive; / = no result shown; [ ] = dose if it differs, or a comment. Sampled rows, rich in hits. Any-hit rate of the full collection: about 12%. Calls follow the shape of the dose curve; as a rule, active = well fitted curve in the direction sought with a large enough effect; inconclusive = small, poorly fitted or top-dose-only effect, or another doubt; inactive = no such curve, though single readings can be large; an effect the other way counts as inactive or inconclusive. Potency is read from the fitted curve at half-maximal effect.

SMILES	Sfp PPTase inh	HP1b binding inh	BAZ2B block	G9a block	JMJD2A Tudor
Cc1cccc(OC(C)C(=O)Nc2ccc(N3CCCCC3)cc2)c1 (configuration not stated)	/	-22%	?	22µM*	?
COc1ccccc1N1CCN(C(=O)c2oc3ccccc3c2N)CC1	/	-18%	-37%	?	?
COc1ccc(C=Nc2cccc3c(=O)[nH][nH]c(=O)c23)c2ccccc12	-8%	13%	-31%	50µM*	-26%
COc1ccc(NC(=S)NNC(=O)C(C)n2nc(C)c([N+](=O)[O-])c2C)cc1 (configuration not stated)	20%	1%	7%	?	-20%
N#Cc1ccc(CN2CCN(C(=O)CNC(=O)Cc3ccccc3)CC2)cc1	/	37%	25%	?	3%
CCN(CC)S(=O)(=O)c1ccc2c(c1)nc(-c1ccccn1)n2C	-3%	2%	4%	10µM*	32µM*
CC(=O)c1cccc(OCC(O)CNCC2CCCCC2)c1 (configuration not stated)	3%	71µM*	56µM*	-5%	8.9µM*
O=C(Nc1cccc(Cl)c1)c1ccc2ncsc2c1	3%	20%	17%	7%	0%
Cc1ccc(S(=O)(=O)N2CCCc3cc(NC(=O)c4c(F)cccc4F)ccc32)cc1	11%	7%	?	5%[0.501 µM]	?
N#CN=c1snc(-c2ccccc2)n1-c1ccc(Br)cc1	/	23%[57 µM]	/	/	-20%[57.1 µM]
NC(=O)c1cccc2c1-c1ccccc1/C2=N/NC(N)=S	-20%	2%	?	45µM*	-30%
Cc1ccccc1Cn1c(=O)n(CC2CCC(C(=O)N3CCC(C)CC3)CC2)c(=O)c2sccc21 (configuration not stated)	/	31%	?	-2%[59 µM]	-27%
CN(C)S(=O)(=O)c1cccc(-c2nnc(SCc3cc(Cl)cc4c3OCOC4)n2N)c1	32µM*	?	-27%	8.9µM*	40µM*
COc1ccc(Oc2ccccc2/C=N/O)cc1	-1%	26%	-6%	6%[59 µM]	-5%
CCOC(=O)c1c(NC(=O)CSc2nnc(-c3cccnc3)o2)sc(C(C)=O)c1C	2%	?	?	10%[59 µM]	18µM*
CCc1nnc(NC(=O)CSc2nc3[nH]ncc3c(=O)[nH]2)s1	8%	22%	-23%	?	-8%
O=C1NN(c2ccccc2)C(=O)/C1=C/c1cccs1	9%	/	?	-11%[59 µM]	/
COc1ccc(S(=O)(=O)Nc2nc3ccccc3nc2Nc2cccc(C(=O)O)c2)cc1	16%	53%	-19%[57.1 µM]	45µM*	-6%
O=C(O)c1ccccc1C(=O)Nc1n[nH]c(=S)s1	10µM*	28µM*	32µM*	1.4µM*	13µM*
COc1ccc2c(c1)C(C)CC(C)(C)N2C(=O)NC1CCCCC1 (configuration not stated)	-1%	-11%	?	45µM*	-31%
COCCn1c(=O)[nH]c2cc(C(=O)Nc3nnc(C)s3)ccc21	-9%	-3%	3%	79µM*	-12%
CCN(CC)CCOC(=O)c1ccc(N/C=C(/C#N)c2nc(-c3ccc(OC)c(OC)c3)cs2)cc1	?	14µM*	-33%	1.6µM*	35µM*
Cn1c(SCC(=O)c2ccccc2)nnc1-c1ccc(O)cc1	79µM*	19%	-4%	-5%[12.7 µM]	-10%
Nc1nc(-c2ccc(S(=O)(=O)N3CCCCC3)cc2)cs1	/	11%	-35%	?	-15%
O=C(NC1=C(Nc2ccc(F)cc2)C(=O)c2ccccc2C1=O)c1ccc(Cl)cc1	-2%	?	-37%	5µM*	-13%
SMILES	Sfp PPTase inh	HP1b binding inh	BAZ2B block	G9a block	JMJD2A Tudor
O=C(CCNC(=O)c1ccco1)Nc1ccc(Cl)c(C(F)(F)F)c1	11%	-7%	-21%	-1%	-13%
COC(=O)c1sccc1NC(=O)c1cccc(Cl)c1	/	28%	/	/	14%
O=C1CSC(=S)N1/N=C/c1ccc(Cl)c([N+](=O)[O-])c1	-25%	/	35µM*	/	/
CCSc1nnc(NC(=O)CSc2nnc(Cc3cccn3C)n2-c2ccc(F)cc2)s1	4%	27%	-3%	-9%	-11%
O=C(O)c1ccc(NCCc2ccc(Cl)cc2)c([N+](=O)[O-])c1	7%	3%	?	79µM*	-34%
COc1cc(OC)c(OC)cc1/C=N/NC(=O)c1cnccn1	-21%	18%	-14%	25%	?
Nc1nc(SCC(=O)c2cc3ccccc3o2)n[nH]1	22µM*	?	-38%	?	?
Cc1cccc(C(=O)NCC(=O)NC(C)c2ccc(-n3ccnc3)cc2)c1 (configuration not stated)	/	21%	-19%	2%	-14%
Cc1c(N2C(=O)/C(=C\C3CC=CCC3)SC2=S)c(=O)n(-c2ccccc2)n1C (configuration not stated)	50µM*	-24%	-31%	?	-20%
O=C1C(Cl)=C(NCc2ccco2)C(=O)c2ccccc21	/	50µM*	/	/	?
Cc1nn(CCO)c2ncc(C(=O)c3cc(Cl)ccc3O)cc12	13%	3%	5%	8%	-14%
Cc1cccc(NC(=O)C(=O)NCCc2csc(-c3ccc(C(F)(F)F)cc3)n2)c1C	/	14%[57 µM]	5%	13%[59 µM]	-9%
CN(C)CCCNS(=O)(=O)c1ccc(NC2CCCCCC2)c([N+](=O)[O-])c1	-6%	-6%	?	71µM*	?
COc1ccc(C(=O)N2CCN(c3ccc(C)cc3C)CC2)cc1OC	6%	28%	-7%	-18%	-15%
Cc1ccc(C2CC(=O)Oc3c(C(C)C)ccc(C)c32)cc1 (configuration not stated)	9%	/	/	58%	/
O=C(Nc1nc(-c2ccc(Br)cc2)ns1)c1ccc(F)cc1	/	42%	0%	5%[59 µM]	-10%
CCOc1ccc2[nH]c(=O)c(C(c3nnnn3Cc3ccco3)N3CCCC(C)C3)cc2c1 (configuration not stated)	13µM*	-2%	?	?	-33%
COc1cccc(-n2c(=O)c3c(C)c(C)sc3n(CC(=O)NCCc3ccc(OC)c(OC)c3)c2=O)c1	/	21%	-6%	-22%[59 µM]	-9%
Cc1cccc(NC(=O)CN2CCSc3ccccc32)c1	1%	31%	?	45µM*	-24%
CCOc1ccc(-n2cc(-c3ccccc3)c3c(NC4CCCC4)ncnc32)cc1	/	33%	?	-4%[59 µM]	-27%
CN(C)S(=O)(=O)c1cc(NC2CC(=O)N(c3ccc(F)cc3)C2=O)ccc1Cl (configuration not stated)	2%	45%	-15%	35µM*	-11%
Cc1ccc(Nc2nc(N3CCOCC3)nc(N3CCOCC3)n2)cc1	5%	20%	2%	/	-14%
C=CCc1cccc2cc(C(=O)N3CCN(C(=O)c4ccco4)CC3)c(=O)oc12	1%	28%	6%	45µM*	-3%
CCc1c(C)sc(NC(=O)C2CCCO2)c1C#N (configuration not stated)	22µM*	?	-2%	8.9µM*	-25%[57.1 µM]
O=C(CSc1ccsc1[N+](=O)[O-])Nc1cccc(F)c1	-14%	?	35µM*	50µM*	45µM*
